Reference: PubChem BioAssay AID1347138 (National Center for Advancing Translational Sciences (NCATS), 2019)
Some of the results follow. Entries that show only a call come without a potency. Results filed as inconclusive are left out. Calls of active or inactive are those of the source. Calls come from the whole dose curve; as a rule, active = well fitted inhibition curve with a large enough effect; inconclusive = small, poorly fitted or top-dose-only effect; inactive = no such curve, though single readings can be large or run the other way.

Experiment: qHTS of pediatric cancer cell lines to identify multiple opportunities for drug repurposing: Orthogonal 3D caspase screen for TC32 cells
Conditions: TC32 3D spheroids, caspase-3/7 fluorescence imaging, 24 h; series mostly up to 30.7 µM
From the text: Drug repurposing or repositioning has been offered as a strategy for drug development in oncology programs. This approach has special potential for childhood cancers and other rare or orphan diseases, where the expected return on new drug development has been a disincentive to pharmaceuticals. […] In this project we exploit the poly-pharmacology of drugs to discover new indications via phenotypic screening of a panel of 19 well-characterized cell lines derived from solid tumors seen in children and adolescents. The goal is to identify approved drugs with previously unrecognized anticancer properties that has the potential to reveal new mechanisms and biological processes involved in carcinogenesis or drug resistance. We employed a titration-based paradigm (quantitative high-throughput screening or qHTS), where all compounds were tested at multiple concentrations for their effect on cell viability. Concentration-response curves (CRCs) were derived directly from the primary screen, and both potency and efficacy values were used to identify compounds with robust bioactivity profiles. […] These two assays will be used to validate active compounds and assess the correlation of compound's potency in 2D vs 3D cultures on selected cell lines. Assay Submitter: Nathalia J. Martinez, National Center for Advancing Translational Sciences, National Institutes of Health, Rockville, MD, USA; email: natalia.martinez@nih.gov Shen, M et al. Quantitative high-throughput phenotypic screening of pediatric cancer cell lines identifies multiple opportunities for drug repurposing. Oncotarget 2017 Dec 19;9(4):4758-4772. PMID 29435139.
The cells were obtained from University of North Carolina (UNC), Pediatric Preclinical Testing Program (PPT), and Coriell Institute (CI). qHTS apoptosis assay in 3D cultures: For the apoptosis assay, cells were assayed in phenol red-free growth media at a density of 1,000 cells/well. Thirty microliters of cells were dispensed into 384-well, ULA, round bottom plates (Corning) using a Multidrop dispenser. Plates were spun down at 1,000 rpm for 1 min and incubated at 37 C, 5% CO2, under a humidified atmosphere for 24 hours to allow spheroid formation. Ninety-two nanoliter of compounds and controls were subsequently transferred via GNF Pintool. Plates were sealed using a breathable seal (Diversified Biotech, Dedham, MA) and incubated for 24 hours at 37C before addition of CellEvent Caspase-3/7 green detection reagent (TheremoFisher Scientific). Staurosporine at final concentrations of 3 µM was used as positive control. Spheroids were imaged using bright-field and green (EX: […]) filters and analyzed with the Celigo Tumorsphere 1+2 application software. Spheroids were first identified using bright-field segmentation, and the average fluorescent intensity of the green channel was used to quantify caspase activation as percent activity based on neutral control DMSO and positive control.

For `CC[C@]1(O)C[C@@H]2CN(CCc3c([nH]c4ccccc34)[C@@](C(=O)OC)(c3cc4c(cc3OC)N(C)[C@H]3[C@@](O)(C(=O)OC)[C@H](OC(C)=O)[C@]5(CC)C=CCN6CC[C@]43[C@@H]65)C2)C1`, which Potency is on record?
Its Potency is 72.2 nM (active).

For `CC1(C)O[C@@H]2C[C@@H]3[C@H]4C[C@@H](F)C5=CC(=O)C=C[C@]5(C)[C@@]4(F)[C@@H](O)C[C@]3(C)[C@]2(C(=O)CO)O1`, which Potency is on record?
Its Potency is “inactive”.

For `CC(NCc1ccc2c(c1)nc(NC(=O)c1ccc(-c3cn[nH]c3)s1)n2CC(C)(C)O)C(C)(C)C` (stereo unspecified), which Potency is on record?
Its Potency is 1440 nM (active).

For `COc1c(C)c2c(c(O)c1C/C=C(\C)CCC(=O)O)C(=O)OC2`, which Potency is on record?
Its Potency is “inactive”.

With `C=C1C(=CC=C2CCC[C@]3(C)[C@@H]([C@H](C)C=C[C@H](C)C(C)C)CC[C@@H]23)C[C@@H](O)C[C@@H]1O` as the compound, how does the Potency read?
The Potency was “inactive”.

With `COC(=O)Nc1nc2ccc(Sc3ccccc3)cc2[nH]1` as the compound, how does the Potency read?
The Potency was 11400 nM (active).
